Source: PubChem BioAssay (EPA / NIEHS)
The source made the active and inactive calls. How the source made its calls: active means hit-call score of the fitted dose curve at least 0.9, where 1 is the maximum; inactive means score below 0.9.

How the values were obtained:
Conditions in all cases: mRNA level, 48 h; actives raise or lower the signal
[1] = read-out: solute carrier (SLCO1B1), SLCO1B1 (gene 10599); assay: LTEA_HepaRG_SLCO1B1: Life Technologies and Expression Analysis (LTEA) Assay for solute carrier (SLCO1B1) using HepaRG (AID 2283530)
Procedure, shortened: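 Human HepaRG cultures treated for 48 h with an eight-concentration half-log series topping at 100 uM; SLCO1B1 measured by qRT-PCR and fitted bidirectionally relative to DMSO.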

[2] = read-out: sulfotransferase 2A1 (SULT2A1), SULT2A1 (gene 6822); assay: LTEA_HepaRG_SULT2A1: Life Technologies and Expression Analysis (LTEA) Assay for sulfotransferase 2A1 (SULT2A1) using HepaRG (AID 2283531)
Procedure, shortened: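 Gene-expression endpoint in a human liver cell line: SULT2A1 mRNA change after 48 h chemical treatment, curves fitted in both directions relative to 0.5% DMSO vehicle. Concentrations spanned eight half-log steps from 100 uM.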

[3] = read-out: Transforming Growth Factor (TGFA), TGFA (gene 7039); assay: LTEA_HepaRG_TGFA: Life Technologies and Expression Analysis (LTEA) Assay for Transforming Growth Factor (TGFA) using HepaRG (AID 2283532)
Procedure, shortened: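 qRT-PCR read-out of TGFA transcript, normalized to three housekeeping genes, fitted bidirectionally against 0.5% DMSO baseline. Human HepaRG cultures received chemicals for 48 h at eight half-log concentrations, top 100 uM.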

[4] = read-out: Transforming Growth Factor (TGFB1), TGFB1 (gene 7040); assay: LTEA_HepaRG_TGFB1: Life Technologies and Expression Analysis (LTEA) Assay for Transforming Growth Factor (TGFB1) Transporter using HepaRG (AID 2283533)
Procedure, shortened: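 Eight-point concentration-response (max 100 uM, half-log) in HepaRG under serum-free induction conditions, 48 h. TGFB1 mRNA by qRT-PCR, housekeeping-normalized.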

[5] = read-out: Tumor necrosis factor receptor 1 (TNFRSF1A), TNFRSF1A (gene 7132); assay: LTEA_HepaRG_TNFRSF1A: Life Technologies and Expression Analysis (LTEA) Assay for Tumor necrosis factor receptor 1 (TNFRSF1A) using HepaRG (AID 2283535)
Procedure, shortened: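 Assay uses 48 h chemical treatment of differentiated HepaRG monolayers, tested in duplicate at eight concentrations from 100 uM downward in 0.5% DMSO. mRNA is normalized to ACTB, GAPDH and POLR2A, with induction or suppression fitted relative to vehicle.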

[6] = read-out: Thyroid Hormone Responsive (THRSP), THRSP (gene 7069); assay: LTEA_HepaRG_THRSP: Life Technologies and Expression Analysis (LTEA) Assay for Thyroid Hormone Responsive (THRSP) using HepaRG (AID 2283536)
Procedure, shortened: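 qRT-PCR read-out (Fluidigm TaqMan), housekeeping-normalized (ACTB/GAPDH/POLR2A). HepaRG, 48 h chemical exposure, 8-pt half-log series from 100 uM in 0.5% DMSO, duplicates. Bidirectional curve fit vs 0.5% DMSO baseline.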

[7] = read-out: Cellular tumor antigen p53 (Homo sapiens) (UniProt P04637); assay: LTEA_HepaRG_TP53: Life Technologies and Expression Analysis (LTEA) Assay for Tumor Protein P53 (TP53) using HepaRG (AID 2283537)
Procedure, shortened: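 Read-out is TP53 transcript level by microfluidic qRT-PCR, normalised to three housekeeping genes and fitted bidirectionally against DMSO. Human HepaRG cells received compounds for 48 h, highest concentration 100 uM.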

[8] = read-out: UDP glucuronosyltransferase (UGT1A1), UGT1A1 (gene 54658); assay: LTEA_HepaRG_UGT1A1: Life Technologies and Expression Analysis (LTEA) Assay for UDP glucuronosyltransferase (UGT1A1) using HepaRG (AID 2283538)
Procedure, shortened: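 HepaRG, 48 h chemical exposure (top 100 uM, half-log 8-pt, 0.5% DMSO vehicle), duplicate wells; qRT-PCR (TaqMan, Fluidigm array) for UGT1A1 mRNA, housekeeping-normalized; bidirectional curve fit vs DMSO baseline.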

Measured: AC50

Sequence of Cellular tumor antigen p53 (Homo sapiens) (P04637 whole entry, looked up): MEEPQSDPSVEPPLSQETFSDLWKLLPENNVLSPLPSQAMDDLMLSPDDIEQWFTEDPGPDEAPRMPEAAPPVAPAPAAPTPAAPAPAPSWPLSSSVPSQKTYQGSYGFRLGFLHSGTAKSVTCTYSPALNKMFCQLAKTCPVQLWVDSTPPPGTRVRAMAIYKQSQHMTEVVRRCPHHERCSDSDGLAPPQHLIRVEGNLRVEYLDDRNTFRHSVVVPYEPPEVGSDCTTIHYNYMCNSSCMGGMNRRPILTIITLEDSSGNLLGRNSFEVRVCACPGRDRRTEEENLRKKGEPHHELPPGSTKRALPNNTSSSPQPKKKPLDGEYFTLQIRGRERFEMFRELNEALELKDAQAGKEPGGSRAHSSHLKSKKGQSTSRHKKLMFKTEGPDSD

OC(c1ccc(Cl)cc1)(c1cncnc1)c1ccccc1Cl (configuration not stated)
inactive: [5]
active: [1] 85.2 µM | [2] 77 µM | [3] 77.5 µM | [4] 50 µM | [6] 86.4 µM | [7] 70.7 µM | [8] 91.1 µM

C#CCOS(=O)OC1CCCCC1Oc1ccc(C(C)(C)C)cc1 (configuration not stated)
active: [1] 29.2 µM | [2] 27.3 µM | [3] 22.2 µM | [4] 50 µM | [5] 26.1 µM | [7] 58.4 µM | [8] 27.5 µM
inactive: [6]

CC(C)C1(C)N=C(c2nc3ccccc3cc2C(=O)O)NC1=O (configuration not stated)
inactive: all assays above

CNC(=O)ON=CC(C)(C)SC
inactive: all assays above

CCCCC(CC)COC(=O)c1ccccc1C(=O)OCC(CC)CCCC (configuration not stated)
active: [8] 9.29 µM
inactive: all other assays above

O=C(Nc1ccccc1)Nc1ccnc(Cl)c1
inactive: [6]
active: [1] 82.1 µM | [2] 81.5 µM | [3] 76.1 µM | [4] 80 µM | [5] 96.7 µM | [7] 74 µM | [8] 79.6 µM

CCNc1nc(Cl)nc(NCC)n1
active: [8] 3.7 µM
inactive: all other assays above

CS/C(C)=N/OC(=O)N(C)SN(C)C(=O)O/N=C(\C)SC
active: [8] 29.1 µM
inactive: all other assays above

CCCCNC(=O)n1c(NC(=O)OC)nc2ccccc21
active: [8] 18.6 µM
inactive: all other assays above

N#Cc1nn(-c2c(Cl)cc(C(F)(F)F)cc2Cl)c(N)c1S(=O)C(F)(F)F (configuration not stated)
active: [1] 36.2 µM | [2] 50.2 µM | [3] 33.2 µM | [6] 27.3 µM | [7] 32 µM | [8] 37.6 µM
inactive: [4] | [5]

COC(=O)N(OC)c1ccccc1COc1ccn(-c2ccc(Cl)cc2)n1
active: [1] 75.9 µM | [2] 78.7 µM | [3] 78.5 µM | [4] 50 µM | [5] 77.1 µM | [6] 7.22 µM | [7] 78.5 µM | [8] 82.4 µM

COP(=S)(OC)Oc1nc(Cl)c(Cl)cc1Cl
inactive: all assays above

COP(N)(=O)SC (configuration not stated)
inactive: all assays above

O=C(O)COc1nc(Cl)c(Cl)cc1Cl
inactive: all assays above
